Where “and” joins values, the source holds several entries; their conditions need not be identical. Equal entries are not always repeated. Records with an inconclusive call do not appear. Entries that show only a call come without a potency. Calls of active or inactive are those of the source. Calls follow the shape of the dose curve; as a rule, active = well fitted cell-killing curve with a large enough effect in the repeat runs; inconclusive = weak or mixed curves, or effect the other way; inactive = flat fitted curve, though single readings scatter.
Assay: qHTS assay to identify small molecule agonists of the constitutive androstane receptor (CAR) signaling pathway - cell viability counter screen (AID 1224836); also: nearly all actives have a fitted effect of over 45% in size
Settings: HepG2-CYP2B6-hCAR viability, CellTiter-Fluor, 23 h, PK11195 added to every well; series mostly up to 92.4 µM
Source text: U.S. Tox21 Program National Center for Advancing Translational Sciences [NCATS] NIH Chemical Genomics Center [NCGC] U.S. Environmental Protection Agency [EPA] National Institutes of Environmental Health Sciences [NIEHS] National Toxicology Program [NTP] U.S. Food and Drug Administration [FDA] Tox21 Assay Overview: The constitutive androstane receptor (CAR) is a nuclear receptor which regulates multiple drug metabolizing enzymes (DMEs) and transporters. Activating CAR will generally increase the transcription and subsequent translation of CYP2B6 and CYP3A4. These two DMEs represent about 50% of the drug metabolizing potential in the body. […] Recently, there have also been studies performed indicating CARs role in energy metabolism and cancer therapy. Therefore, inducing CARs activity could have a potential effect on diabetes and cancer. Identifying environmental toxins and compounds which modulate CAR, through the use of the Tox21 10K compound collection, will be an important step in determining the toxicity and potential therapeutic effects these factors will have on the human body. To differentiate true CAR agonists from cytotoxic substances, the assay is multiplexed with a cell viability assay.
Tox21 Assay Protocol Summary: A double-stable (hCAR and CYP2B6-2.2kb) transfected cell line, derived from human hepatoma (HepG2) cells, was utilized for the duration of the quantitative high-throughput screens. The HepG2-CYP2B6-hCAR cells were dispensed at 2500 cells/4 uL/well in 1536-well white solid bottom plates using a Multidrop Combi. After the assay plates were incubated at 37 C/5% CO2 for 4 hrs, 23 nL of compounds at 15 concentrations (from 5-48 columns) or positive control (from 1 to 4 columns) were transferred to the assay plates using a Pintool station. One uL of PK11195 (final concentration = 0.75 uM) was added, using a Flying Reagent Dispenser, inside each well. After a 23 hr incubation period at 37 C/5% CO2, 1 uL of CellTiter-Fluor reagent was added into each well of the assay plates using a Flying Reagent Dispenser. The fluorescence intensity in the plates was then measured using a ViewLux plate reader.
In the case of COc1ccc2cc(S(=O)(=O)N[C@H](CC(=O)N[C@H](Cc3ccc(CN4[C@H](C)CCC[C@@H]4C)cc3)C(=O)N(C)C(C)C)c3ccc4c(c3)OCO4)ccc2c1, the Potency is reported as 23 µM (active). With O=C1O[C@H]([C@@H](O)CO)C(O)=C1O the Potency was “inactive”. With CCc1nc(N)nc(N)c1-c1ccc(Cl)cc1 the Potency was “inactive”. In the case of OC[C@H]1O[C@H](O[C@]2(CCl)O[C@H](CCl)[C@@H](O)[C@@H]2O)[C@H](O)[C@@H](O)[C@H]1Cl, the Potency is reported as “inactive”. With CCCCC1(COC(=O)CCC(=O)O)C(=O)N(c2ccccc2)N(c2ccccc2)C1=O the Potency was “inactive”. For Nc1c2c(nc3ccccc13)CCCC2, the Potency was “inactive”. For CCN(Cc1c(F)cccc1Cl)c1c([N+](=O)[O-])cc(C(F)(F)F)cc1[N+](=O)[O-], the Potency was “inactive”. With CCCCCCCCCCCC[N+](C)(C)Cc1ccccc1 the Potency was 47.6 µM (active) and 59.2 µM (active) and 29.8 µM (active). With C[C@](N)(Cc1ccc(O)c(O)c1)C(=O)O the Potency was “inactive”. In the case of CN(C)C(=S)SC(=S)N(C)C, the Potency is reported as 2.22 µM (active) and 1.72 µM (active) and 3.76 µM (active). For CC(C)c1c(C(=O)Nc2ccccc2)c(-c2ccccc2)c(-c2ccc(F)cc2)n1CC[C@@H](O)C[C@@H](O)CC(=O)O, the Potency was “inactive”. For CCCC[P+](CCCC)(CCCC)CCCC, the Potency was “inactive”. With NS(=O)(=O)c1cc2c(cc1Cl)NCNS2(=O)=O the Potency was “inactive”. With CN(N=O)C(=O)N[C@@H]1[C@@H](O)[C@H](O)[C@@H](CO)O[C@@H]1O the Potency was “inactive”. In the case of NC1CCCCC1, the Potency is reported as “inactive”. For NC(CO)(CO)CO, the Potency was “inactive”. With Cc1cc(=O)oc2cc(O)ccc12 the Potency was “inactive”. In the case of CCCCCCc1ccc(O)cc1O, the Potency is reported as “inactive”. In the case of COc1ccc2c(c1)c(CC(=O)O)c(C)n2C(=O)c1ccc(Cl)cc1, the Potency is reported as “inactive”. In the case of Cc1ccc(S(=O)(=O)O)cc1, the Potency is reported as “inactive”. In the case of F[B-](F)(F)F, the Potency is reported as “inactive”. For CN(C)CCOC(c1ccccc1)c1ccccc1, the Potency was “inactive”. With COc1cccc(O)c1O the Potency was “inactive”. In the case of Cc1cc(C)nc(NS(=O)(=O)c2ccc(N)cc2)n1, the Potency is reported as “inactive”. With CS(=O)(=O)OCCCCOS(C)(=O)=O the Potency was “inactive”. With CCCCOC(=O)c1ccc(O)cc1 the Potency was “inactive”. In the case of CC(O)(P(=O)(O)O)P(=O)(O)O, the Potency is reported as “inactive”. With Cc1ncc([N+](=O)[O-])n1CCO the Potency was “inactive”. For O=C1NS(=O)(=O)c2ccccc21, the Potency was “inactive”. In the case of CN1CCC[C@H]1c1cccnc1, the Potency is reported as “inactive”. In the case of CN1[C@@H]2CC(OC(=O)[C@H](CO)c3ccccc3)C[C@H]1[C@@H]1O[C@@H]12 (stereo not given in full), the Potency is reported as “inactive”. In the case of Cc1cccc(C)c1, the Potency is reported as “inactive”. In the case of CC(=O)CC(c1ccccc1)c1c(O)c2ccccc2oc1=O (stereo not given), the Potency is reported as “inactive”. In the case of NS(=O)(=O)O, the Potency is reported as “inactive”. In the case of NC(=O)c1cccnc1, the Potency is reported as “inactive”. With CC(C)C(=O)Nc1ccc([N+](=O)[O-])c(C(F)(F)F)c1 the Potency was “inactive”. For CCCc1cc(=O)[nH]c(=S)[nH]1, the Potency was “inactive”. For Cc1cn([C@H]2C=C[C@@H](CO)O2)c(=O)[nH]c1=O, the Potency was “inactive”. In the case of O=C1c2c(O)cccc2Cc2cccc(O)c21, the Potency is reported as “inactive”. In the case of CN1CCc2cccc3c2[C@H]1Cc1ccc(O)c(O)c1-3, the Potency is reported as 49.1 µM (active) and 22.8 µM (active).

Source: PubChem BioAssay (Tox21)
Potency is read from the fitted curve at half-maximal effect.
